For part of these data: Potency and affinity values are given separately. Activity calls are given as the source filed them.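 Rule for the calls, unless noted: active = fitted half-maximal concentration within the tested dose range, moderate curve steepness, a statistically real signal drop, and little compound fluorescence or tag-binding interference; inactive = the rest.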

The target in experiment [1] is Cell division control protein 42 homolog (Homo sapiens) (UniProt P60953). In words: activated mutant Cdc42 GTP-binding inhibitors, dose response, biochemical, multiplex bead flow cytometry, Bodipy-FL-GTP (AID 1333). (A flow cytometer gives signals particle by particle.)
Cell division control protein 42 homolog (Homo sapiens), sequence (P60953 whole entry, looked up): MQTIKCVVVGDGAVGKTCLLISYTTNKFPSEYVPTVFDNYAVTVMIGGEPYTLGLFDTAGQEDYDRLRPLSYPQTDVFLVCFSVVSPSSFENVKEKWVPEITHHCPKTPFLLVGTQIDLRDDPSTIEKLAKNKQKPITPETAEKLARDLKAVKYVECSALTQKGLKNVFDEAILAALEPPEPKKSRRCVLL
Experiment [2] shares this target. In words: wildtype Cdc42 GTP-binding inhibitors, dose response, biochemical, multiplex bead flow cytometry, Bodipy-FL-GTP (AID 1334;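 active = fitted half-maximal concentration within the tested range, moderate curve steepness, significant signal drop, and little compound fluorescence or bead-linkage interference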). To be noted: bead-based flow cytometry, Bodipy-FL-GTP binding to GST-Cdc42; at 100 µM (top of the series) unless noted.
The target of experiment [3] is GTPase HRas (Homo sapiens) (UniProt P01112). In words: inhibitors of GTP binding to wildtype Ras, dose response, biochemical, multiplex bead flow cytometry (AID 1335;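 active = fitted half-maximal concentration within 10 nM to 100 µM, steepness 0.5 to 2, significant signal drop, low assay interference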). To be noted: bead-based flow cytometry, Bodipy-GTP binding to GST-Ras; at 100 µM (top of the series) unless noted.
GTPase HRas (Homo sapiens), sequence (P01112 whole entry, looked up): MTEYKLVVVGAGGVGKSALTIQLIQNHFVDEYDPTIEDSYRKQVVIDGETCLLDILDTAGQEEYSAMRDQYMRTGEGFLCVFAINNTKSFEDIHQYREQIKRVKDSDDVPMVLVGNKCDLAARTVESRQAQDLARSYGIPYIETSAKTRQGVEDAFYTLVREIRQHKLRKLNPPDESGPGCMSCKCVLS
The subject of experiment [4] is Ras-related protein Rab-7a (dog), GTP binding. In words: Rab7 GTP binding inhibitors, potency, dose response, biochemical, wildtype, multiplex bead flow cytometry (AID 1336; call rule not given here).
Experiment [5] addresses Ras-related C3 botulinum toxin substrate 1 (Homo sapiens) (UniProt P63000). Nature of the experiment: wildtype Rac1 GTP binding inhibitors, dose response, biochemical, multiplex bead flow cytometry (AID 1340;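 active = dose curve with midpoint inside tested range, moderate steepness, plateau gap beyond fit error, low compound glow and bead-link interference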). To be noted: GST-Rac1 beads, Bodipy-FL-GTP binding; at 100 µM (top of the series) unless noted.
The target of experiment [6] is GTPase HRas (Homo sapiens) (UniProt P01112). In words: activated Ras mutant GTP binding inhibitors, dose response, biochemical, multiplex bead flow cytometry (AID 1341;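 active = dose-response curve with midpoint inside the tested range, moderate steepness, significant amplitude and little compound fluorescence or bead-attachment interference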;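 note: GST-tagged constitutively activated Ras mutant immobilized on beads and multiplexed with other GTPases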).

In the case of `Cc1c(NS(=O)(=O)c2ccc3c(c2)Cc2ccccc2-3)c(=O)n(-c2ccccc2)n1C`, the call in experiment [1], in experiment [4] and in experiment [6] was inactive. The same molecule returned a fluorescence, percent of control (lower = inhibition) in experiment [2] of 30.4%. In addition, the GTP binding, percent of control in experiment [3] was 80%. The molecule further gave a GTP binding signal, raw median fluorescence (lower = inhibition) (MCF (arbitrary fluorescence units)) in experiment [5] of 238.

Regarding `COc1ccccc1OCc1ccoc1C(=O)O`, the call in experiment [1], in experiment [4] and in experiment [6] was inactive. The same molecule yielded a fluorescence, percent of control (lower = inhibition) in experiment [2] of 62.9%. In experiment [3], this molecule yielded a GTP binding, percent of control of 87%. This molecule showed a GTP binding signal, raw median fluorescence (lower = inhibition) (MCF (arbitrary fluorescence units)) in experiment [5] of 35.8.

Turning to `COc1ccc(-c2cc(-c3ccccc3)c(C#N)c(=S)[nH]2)cc1`, the result in experiment [1], in experiment [4] and in experiment [6] was inactive. The same molecule showed a fluorescence, percent of control (lower = inhibition) in experiment [2] of 28.8%. The same molecule had a GTP binding, percent of control in experiment [3] of 69.8%. Also, the GTP binding signal, raw median fluorescence (lower = inhibition) (MCF (arbitrary fluorescence units)) in experiment [5] was determined as 225.

Consider `O=C(O)Cc1coc2cc3c(cc12)CCC3`, for which the molecule was called inactive in experiment [1], in experiment [4] and in experiment [6]. Moreover, the fluorescence, percent of control (lower = inhibition) in experiment [2] came to 29.9%. In experiment [3], this molecule came in with a GTP binding, percent of control of 79.1%. The same molecule came in with a GTP binding signal, raw median fluorescence (lower = inhibition) (MCF (arbitrary fluorescence units)) in experiment [5] of 251.

On to `CCOc1ccccc1C1C(C(=O)OC)=C(N)OC2=C1C(=O)CCC2` (stereo not given), for which the outcome in experiment [1], in experiment [4] and in experiment [6] was inactive. This molecule also returned a fluorescence, percent of control (lower = inhibition) in experiment [2] of 90%. This molecule registered a GTP binding, percent of control in experiment [3] of 149%. The GTP binding signal, raw median fluorescence (lower = inhibition) (MCF (arbitrary fluorescence units)) in experiment [5] is 184.

For `COc1ccc(OC)c(C(C(=O)NCc2ccco2)N(C(=O)Cn2nnc3ccccc32)C2CC2)c1` (stereo not given), the molecule was called inactive in experiment [1], in experiment [4] and in experiment [6]. The molecule also showed a fluorescence, percent of control (lower = inhibition) in experiment [2] of 47.2%. Also, the GTP binding, percent of control in experiment [3] stood at 58%. In addition, in experiment [5], the GTP binding signal, raw median fluorescence (lower = inhibition) (MCF (arbitrary fluorescence units)) was 0.

Regarding `O=C(O)CC/C(=C\c1ccccc1[N+](=O)[O-])c1nc2ccccc2s1`, the outcome in experiment [1], in experiment [4] and in experiment [6] was inactive. The molecule also registered a fluorescence, percent of control (lower = inhibition) in experiment [2] of 30.2%. The molecule also had a GTP binding, percent of control in experiment [3] of 81.6%. In experiment [5], this molecule had a GTP binding signal, raw median fluorescence (lower = inhibition) (MCF (arbitrary fluorescence units)) of 248.

Consider `COC(=O)c1cccc(NC(=O)c2nn(C)c(=O)c3ccccc23)c1`, for which the call in experiment [1], in experiment [4] and in experiment [6] was inactive. In experiment [2], this molecule gave a fluorescence, percent of control (lower = inhibition) of 42.8%. Moreover, in experiment [3], the GTP binding, percent of control worked out at 155%. This molecule also came in with a GTP binding signal, raw median fluorescence (lower = inhibition) (MCF (arbitrary fluorescence units)) in experiment [5] of 179.

Consider `CCCN(N=Nc1cccc([N+](=O)[O-])c1)c1cccc([N+](=O)[O-])c1`, for which the molecule was classed as inactive in experiment [1], in experiment [4] and in experiment [6]. For the same molecule, the fluorescence, percent of control (lower = inhibition) in experiment [2] is 84.9%. In experiment [3], this molecule returned a GTP binding, percent of control of 156%. This molecule had a GTP binding signal, raw median fluorescence (lower = inhibition) (MCF (arbitrary fluorescence units)) in experiment [5] of 170.

Consider `OCC(CO)(CO)NCc1ccc(-c2ccccc2)cc1`, for which the call in experiment [1], in experiment [4] and in experiment [6] was inactive. This molecule also displayed a fluorescence, percent of control (lower = inhibition) in experiment [2] of 49.9%. Further, the GTP binding, percent of control in experiment [3] was 65.6%. The GTP binding signal, raw median fluorescence (lower = inhibition) (MCF (arbitrary fluorescence units)) in experiment [5] worked out at 214.

Turning to `CCOc1ccc(C2=Nn3c(nnc3-c3ccco3)SC2)cc1`, the molecule was called inactive in experiment [1], in experiment [4] and in experiment [6]. The fluorescence, percent of control (lower = inhibition) in experiment [2] stood at 33.2%. This molecule displayed a GTP binding, percent of control in experiment [3] of 75.2%. Also, the GTP binding signal, raw median fluorescence (lower = inhibition) (MCF (arbitrary fluorescence units)) in experiment [5] amounted to 179.

With `O=C(O)C1C2C=CC(C2)C1C(=O)N1CCOCC1` (stereo not given), the molecule was called inactive in experiment [1], in experiment [4] and in experiment [6]. Also, in experiment [2], the fluorescence, percent of control (lower = inhibition) turned out to be 53.2%. The molecule further had a GTP binding, percent of control in experiment [3] of 66.4%. Moreover, in experiment [5], the GTP binding signal, raw median fluorescence (lower = inhibition) (MCF (arbitrary fluorescence units)) worked out at 216.

Regarding `CCOc1cc(/C=C(/C#N)c2nc3ccccc3[nH]2)ccc1OCc1ccc(C(=O)O)o1`, the molecule was called inactive in experiment [1], in experiment [4] and in experiment [6]. Besides, the fluorescence, percent of control (lower = inhibition) in experiment [2] stood at 56.8%. Moreover, the GTP binding, percent of control in experiment [3] came out at 84.9%. For the same molecule, the GTP binding signal, raw median fluorescence (lower = inhibition) (MCF (arbitrary fluorescence units)) in experiment [5] is 103.

As to `Cc1nc2ccccn2c1-c1csc(Nc2cccc(O)c2)n1`, the call in experiment [1], in experiment [4] and in experiment [6] was inactive. In addition, the fluorescence, percent of control (lower = inhibition) in experiment [2] came to 35.4%. The molecule also registered a GTP binding, percent of control in experiment [3] of 80.4%. The same molecule returned a GTP binding signal, raw median fluorescence (lower = inhibition) (MCF (arbitrary fluorescence units)) in experiment [5] of 216.

Take `COc1cccc(CNCc2sc(C(=O)O)cc2C)c1`: the molecule was classed as inactive in experiment [1], in experiment [4] and in experiment [6]. The fluorescence, percent of control (lower = inhibition) in experiment [2] came to 62.1%. The same molecule returned a GTP binding, percent of control in experiment [3] of 87.2%. The same molecule had a GTP binding signal, raw median fluorescence (lower = inhibition) (MCF (arbitrary fluorescence units)) in experiment [5] of 33.8.

These data come from PubChem BioAssay.
